Bioassay records from PubChem.
A selection: hits, their analogues and other compounds. The true share with any hit is near 13%.
USP17 inh: inhibitors of human USP17 deubiquitinase | purified USP17, Ub-rhodamine cleavage fluorescence, 3 h | inhibition, % at 50 µM | 6.5% of 47,000 active
USP30 inh: inhibitors of human USP30 deubiquitinase; purified USP30, Ub-rhodamine cleavage fluorescence; inhibition, % at 25 µM; 5.3% of 47,000 active; AID 1645860, 2021
Target sequence (Q70CQ3 whole entry, looked up): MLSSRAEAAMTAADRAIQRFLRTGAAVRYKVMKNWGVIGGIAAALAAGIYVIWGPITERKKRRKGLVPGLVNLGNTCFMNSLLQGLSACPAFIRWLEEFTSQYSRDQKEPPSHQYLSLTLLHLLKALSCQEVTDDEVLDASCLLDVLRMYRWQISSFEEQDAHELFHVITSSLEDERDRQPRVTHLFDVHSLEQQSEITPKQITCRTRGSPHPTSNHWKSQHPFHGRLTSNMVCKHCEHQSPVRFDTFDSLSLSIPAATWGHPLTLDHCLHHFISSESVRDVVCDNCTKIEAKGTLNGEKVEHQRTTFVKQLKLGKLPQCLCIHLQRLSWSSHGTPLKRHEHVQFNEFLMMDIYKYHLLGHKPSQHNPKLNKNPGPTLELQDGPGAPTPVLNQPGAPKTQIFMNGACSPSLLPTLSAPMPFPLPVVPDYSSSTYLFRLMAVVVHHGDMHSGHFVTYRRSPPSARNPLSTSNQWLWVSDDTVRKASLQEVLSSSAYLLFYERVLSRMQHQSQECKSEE
USP8 block: inhibitors of human USP8 deubiquitinase; Ubiquitin carboxyl-terminal hydrolase 8 (Homo sapiens), P40818; AID 1645853, 2021; 4.2% of 47,000 active; inhibition, % at 20 µM; purified USP8, Ub-rhodamine cleavage fluorescence, 30 min
USP28 inh: inhibitors of human USP28 deubiquitinase. purified USP28, Ub-rhodamine cleavage fluorescence, 30 min. inhibition, % at 25 µM. 3% of 47,000 active. AID 1645857, 2021
The depositor's hits bear a star. No stated cut-off is given here; in the data, active means inhibition above about 30%; inactive means the rest.

CCOC(=O)N1CCc2c(sc3c2c(=O)n(-c2ccc(CC)cc2)c(=O)n3CC(=O)N2CCCCC2C)C1 (stereo unspecified) was read as USP17 inh 16, USP30 inh 26, USP8 block 17 and USP28 inh 20.
Screening Cc1cccc(-n2nc(C)c3c2NC(=O)CC3C(=O)c2cc3ccccc3o2)c1 (stereo unspecified) returned USP17 inh 70*, USP30 inh 3, USP8 block -4 and USP28 inh -15.
Screening CC(C)(C)c1ccc(N(CC(N)=O)S(C)(=O)=O)cc1 returned USP17 inh 11, USP30 inh 34*, USP8 block -20 and USP28 inh 3.
Screening Cc1ccc(NC(=O)c2cc(C(C)C)on2)cc1C returned USP17 inh 17, USP30 inh 15, USP8 block 6 and USP28 inh 42*.
`CCOC(=O)C1CCN(c2cc(C(F)(F)F)nc(-c3ccccn3)n2)CC1` gave USP17 inh -14, USP30 inh 4, USP8 block -17 and USP28 inh -14.
Cc1cc2n(n1)CC(C)(C(=O)NCc1ccc(F)cc1)N(c1ccc3c(c1)OCCO3)C2=O (stereo unspecified) was read as USP17 inh -10, USP30 inh 0, USP8 block -12 and USP28 inh 2.
`Oc1ccccc1-c1nc2cnccn2c1NCc1cccs1` gave USP17 inh -154, USP30 inh inactive, USP8 block -220 and USP28 inh -202.
O=C(Cc1nc(-c2ccccc2)n[nH]1)Nc1cccc(F)c1 was read as USP17 inh 12, USP30 inh 30*, USP8 block 2 and USP28 inh 21.
Screening CCOc1ccccc1NC(=O)CC(c1ccco1)n1cccc1 (stereo unspecified) returned USP17 inh 5, USP30 inh -31, USP8 block 4 and USP28 inh 1.
COCCN1CCS(=O)(=O)c2c(Cl)c(F)nc(Oc3ccccc3F)c21 was read as USP17 inh 49*, USP30 inh -4, USP8 block 53* and USP28 inh 5.
COc1ccc(CN2C[C@@H](c3ccccc3)[C@@]3(CCCC(=O)N3)C2)cc1CN1CCOCC1 was read as USP17 inh -2, USP30 inh 0, USP8 block -12 and USP28 inh 0.
For CC(=O)Nc1ccc(C(=O)NC2CCN(c3cc(-c4ccc(F)cc4)[nH]n3)CC2)cc1 the results were USP17 inh 0, USP30 inh 2, USP8 block -10 and USP28 inh -8.
Cc1ccc(-n2ccc(=O)c(-c3nc(-c4ccccc4F)no3)n2)cc1 was read as USP17 inh 18, USP30 inh 30, USP8 block 9 and USP28 inh 3.
Cc1ccc(NC(=O)CC2C(=O)N(C3CCCC3)c3nc4ccccc4n32)cc1 (stereo unspecified) was read as USP17 inh 20, USP30 inh 26, USP8 block 2 and USP28 inh 4.
Screening Cc1ccccc1Cn1c(=O)n(Cc2ccco2)c(=O)c2ccccc21 returned USP17 inh 28, USP30 inh 26, USP8 block 19 and USP28 inh 15.
O=S(=O)(O)c1cc2cc3ccccc3cc2[nH]1 was read as USP17 inh 61*, USP30 inh -41, USP8 block 87* and USP28 inh 0.
Screening Cc1nnn(C23CC4CC(CC(C(=O)Nc5ccc6c(c5)OCO6)(C4)C2)C3)n1 returned USP17 inh 16, USP30 inh 0, USP8 block 58* and USP28 inh 9.
`O=S(=O)(c1cccc(F)c1)N1CCc2nc3ccccc3n2CC1` gave USP17 inh 91*, USP30 inh 26, USP8 block 2 and USP28 inh 9.
Screening COc1ccc(CSc2nc3ccncc3n2CC(=O)Nc2ccc(C)cc2C)cc1 returned USP17 inh 72*, USP30 inh 84*, USP8 block 28 and USP28 inh 70*.
Screening O=c1[nH]c(CN2CCN(c3ccccc3F)CC2)nc2cc(Cl)ccc12 returned USP17 inh 3, USP30 inh -20, USP8 block 10 and USP28 inh -9.
O=C(COc1ccc(Cl)cc1)NCc1nnc(SCC(=O)NCc2ccc3c(c2)OCO3)o1 was read as USP17 inh 70*, USP30 inh 26, USP8 block 30 and USP28 inh 0.
CC(c1ccccc1)n1c(-c2ccc(F)cc2)nc2c(c(=O)c3ccccc3n2C)c1=O (stereo unspecified) was read as USP17 inh 60*, USP30 inh 27, USP8 block 32* and USP28 inh 13.
For COc1ccc(NC(=O)c2[nH]nc3c2CCc2ccccc2-3)c(OC)c1 the results were USP17 inh 15, USP30 inh -53, USP8 block 2 and USP28 inh 11.
For CC(C)Nc1ncnc2c1c(C(=O)N1CCOCC1)c1ccccn12 the results were USP17 inh -1, USP30 inh -67, USP8 block 17 and USP28 inh -20.
For Cc1cc(N2CCC(c3nccnc3Nc3cnccn3)CC2)ncn1 the results were USP17 inh -58, USP30 inh -144, USP8 block -3 and USP28 inh -50.
Screening Cc1ccc2cnn(CC(=O)N3CCCCC3)c2c1 returned USP17 inh 4 and USP8 block -3.
CCCc1cc(C2CCCN2C(=O)c2cc(-c3ccccc3)no2)no1 (stereo unspecified) was read as USP17 inh 20, USP30 inh 32*, USP8 block 6 and USP28 inh 9.
For CC(C)n1ncc2c(C(=O)NCCc3ccc(F)cc3)cc(C3CC3)nc21 the results were USP17 inh 0, USP30 inh -24, USP8 block -2 and USP28 inh 42*.
For COc1cccc(CNC(=O)c2ccc(CSc3nc4ccncc4n3Cc3ccccc3F)cc2)c1 the results were USP17 inh 36*, USP30 inh 54*, USP8 block -5 and USP28 inh 34*.
Screening COc1ccc(-c2cn3c(C)c(C(=O)Nc4cccc(C(C)=O)c4)sc3n2)cc1 returned USP17 inh -26, USP30 inh -68, USP8 block 0 and USP28 inh -65.
`Cc1ccc(NC(=O)Cn2cncc(-c3nc(-c4ccccc4)cs3)c2=O)cc1F` gave USP17 inh 9, USP30 inh -14, USP8 block 41* and USP28 inh -3.
For COc1cccc(-n2c(=O)c(C(=O)NCc3ccccc3)c(O)c3cccnc32)c1 the results were USP17 inh 2, USP30 inh 3, USP8 block 80* and USP28 inh 4.
CC(=O)N1CC(C(=O)NCc2ccc3c(c2)OCO3)C1 was read as USP17 inh 2, USP30 inh 28, USP8 block -16 and USP28 inh 9.
Screening N#Cc1cccc(C(=O)Nc2ccc3c(N4CCCC4)ncnc3c2)c1 returned USP17 inh 1, USP30 inh 9, USP8 block 0 and USP28 inh -1.
COc1cccc(C2c3[nH]c4ccccc4c3C[C@@H]3C(=O)N(CC(O)c4ccccc4)CC(=O)N23)c1 (stereo partly specified) was read as USP17 inh 45*, USP30 inh -40, USP8 block 31* and USP28 inh 40*.
